Assay results: PubChem BioAssay AID1224921 (Broad Institute, 2016)
Screen size: about 1,400 compounds; about 350 (25%) were called active. Not shown: some 2% with an inconclusive outcome. The rule behind the calls is not given here. Not all results are given here. Entries with a potency or affinity are not part of this list.

Assay: C. difficile growth inhibition, confirmation, 4-point retest (AID 1224921);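 note: plate controls were DMSO wells for no effect and levofloxacin 16 µg/mL wells for full effect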
Conditions: Clostridioides difficile clinical isolate growth, OD600, 24 h, stronger effect = lower value; at 30 µM unless noted

Max activity, inactive:
O=C(C[C@H]1C[C@@H]2c3cc(NC(=O)C4CCC4)ccc3O[C@@H]2[C@@H](CO)O1)NCc1ccc2c(c1)OCO2 -8.66% [at 0.5 µM], COc1ccccc1NC(=O)N[C@@H]1CC[C@@H](CC(=O)N2CCC(Cc3ccccc3)CC2)O[C@@H]1CO -7.56%, CCS(=O)(=O)Nc1ccc2c(c1)C(=O)N(C)C[C@@H](OC)[C@H](C)CN(C(C)=O)[C@@H](C)CO2 -11.1%, C[C@@H]1CCCCO[C@H](CN(C)Cc2ccc(C(=O)O)cc2)[C@H](C)CN([C@H](C)CO)C(=O)c2cc(NC(=O)Nc3ccc4c(c3)OCO4)ccc2O1 -16.4%, C[C@@H]1CN([C@@H](C)CO)S(=O)(=O)c2ccc(C3=CCCCC3)cc2O[C@@H]1CN(C)Cc1cccnc1 23.6%, O=C(Nc1cc(F)ccc1F)N[C@@H]1CC[C@@H](CC(=O)N2CCc3ccccc3C2)O[C@H]1CO 14.6%, CNC[C@@H]1Oc2cc(C#CCOC)ccc2S(=O)(=O)N([C@@H](C)CO)C[C@H]1C -11.1% [at 8 µM], O=C(N[C@H]1C=C[C@H](CC(=O)N2CCc3ccccc3C2)O[C@H]1CO)C1CC1 -8.59%, C[C@H]1CN([C@@H](C)CO)S(=O)(=O)c2ccc(C#CC3CCCC3)cc2O[C@H]1CN(C)Cc1cccnc1 23.6%, O=C(C[C@@H]1C[C@@H]2c3cc(NC(=O)C4CCC4)ccc3O[C@@H]2[C@H](CO)O1)NCc1cc(F)ccc1F 4.63%, Cc1ccc(-c2ccc3c(c2)O[C@@H](CN(C)Cc2ccncc2)[C@@H](C)CN([C@H](C)CO)S3(=O)=O)cc1 -8.83% [at 8 µM], C[C@H](CO)N1C[C@H](C)[C@H](CN(C)Cc2ccncc2)Oc2cc(C3=CCCCC3)ccc2S1(=O)=O 33%, C[C@H]1CN([C@@H](C)CO)C(=O)c2ccccc2-c2ccccc2CO[C@H]1CN(C)Cc1cccc(O)c1 7.55%, C[C@H]1CN([C@@H](C)CO)C(=O)c2ccccc2-c2ccccc2CO[C@H]1CN(C)C(=O)CCN(C)C -12.8% [at 35 µM], C/C=C/c1ccc2c(c1)O[C@H](CN(C)C(=O)Nc1ccc(C(F)(F)F)cc1)[C@@H](C)CN([C@@H](C)CO)S2(=O)=O 32.5% [at 8 µM], C[C@H]1CN([C@@H](C)CO)C(=O)c2cc(Br)cnc2O[C@@H]1CN(C)C(=O)c1ccccc1 -20% [at 8 µM], COc1ccc(NC(=O)Nc2cccc3c2O[C@@H](CN(C)C(=O)NC2CCCCC2)[C@H](C)CN([C@@H](C)CO)C3=O)cc1 10.1%, C[C@@H]1CN([C@@H](C)CO)S(=O)(=O)c2ccc(C#Cc3ccccc3F)cc2O[C@H]1CN(C)CC1CCOCC1 35.2%, COc1ccccc1C#Cc1ccc2c(c1)O[C@@H](CN(C)Cc1cccnc1)[C@@H](C)CN([C@@H](C)CO)S2(=O)=O 24.6%, CC(C)NC(=O)N(C)C[C@H]1OCc2ccccc2-c2ccccc2C(=O)N([C@@H](C)CO)C[C@H]1C -14.3%, COc1cccc(C(=O)Nc2ccc3c(c2)OC[C@@H](C)N(C(=O)C2CCCC2)C[C@H](C)[C@@H](OC)CN(C)C3=O)c1 -18.8% [at 8 µM], CC(C)CC#Cc1ccc2c(c1)O[C@H](CN(C)Cc1ccncc1)[C@@H](C)CN([C@@H](C)CO)S2(=O)=O 23.1%, C[C@H](CO)N1C[C@H](C)[C@H](CN(C)Cc2ccc3c(c2)OCO3)Oc2ncc(-c3cccc(F)c3)cc2C1=O -9.89% [at 8 µM], N#C[C@H]1[C@H](c2ccc(-c3cccc(F)c3)cc2)[C@@H](CO)N1C(=O)NC1CCCC1 28.5%, CCCC(=O)Nc1ccc2c(c1)C(=O)N(C)C[C@@H](OC)[C@@H](C)CN(Cc1ccccc1)[C@H](C)CO2 9.23%, C[C@H]1CN([C@@H](C)CO)S(=O)(=O)c2ccc(C3=CCCCC3)cc2O[C@H]1CN(C)C(=O)c1ccncc1 14.4%, N#C[C@H]1[C@@H](c2ccc(C#Cc3ccccc3F)cc2)[C@@H](CO)N1C(=O)C1CCCCC1 -9.56%, C[C@@H]1CN([C@@H](C)CO)C(=O)Cc2cc(NC(=O)C3CC3)ccc2O[C@@H]1CN(C)Cc1ccc(-c2ccccc2)cc1 49.5%, COc1cccc(NC(=O)N[C@H]2CC[C@H](CC(=O)N3CCCCC3)O[C@@H]2CO)c1 17.5%, O=C(C[C@H]1CC[C@@H]2[C@H](COC[C@H](O)CN2Cc2ccc(Cl)cc2)O1)NCc1ccccc1Cl 32% [at 8 µM], O=C(C[C@@H]1CC[C@H]2[C@@H](COC[C@@H](O)CN2Cc2ccc(Cl)cc2)O1)NCc1ccccc1Cl -28.7% [at 1.95 µM], C[C@@H]1CN([C@@H](C)CO)S(=O)(=O)c2ccc(C3=CCCCC3)cc2O[C@H]1CN(C)Cc1cccnc1 15.4%, CNC[C@H]1Oc2cc(C#CCC3CCCC3)ccc2S(=O)(=O)N([C@@H](C)CO)C[C@@H]1C 29.2% [at 8 µM], CO[C@@H]1CN(C)C(=O)c2cc(NC(=O)Nc3cccc(F)c3)ccc2OC[C@@H](C)N(C)C[C@H]1C -12.5%, O=C(Nc1ccc(F)cc1)Nc1ccc2c(c1)[C@@H]1C[C@H](CC(=O)N3CCCCC3)O[C@@H](CO)[C@@H]1O2 -6.91%, CC(C)C#Cc1ccc2c(c1)O[C@@H](CN(C)Cc1ccncc1)[C@H](C)CN([C@H](C)CO)S2(=O)=O 6.91% [at 1.95 µM], COc1cccc(NC(=O)N[C@H]2C=C[C@@H](CC(=O)NCc3ccncn3)O[C@H]2CO)c1 -10.2% [at 1.95 µM], C[C@H]1CN([C@@H](C)CO)S(=O)(=O)c2ccc(C3=CCCC3)cc2O[C@@H]1CN(C)Cc1ccncc1 -16.8% [at 1.95 µM], CCCN1C[C@H](C)[C@H](OC)CN(C)C(=O)c2ccc(NC(=O)c3ccc(F)cc3)cc2OC[C@@H]1C -9.18%, COc1cccc(-c2ccc3c(c2)O[C@@H](CN(C)Cc2ccncc2)[C@H](C)CN([C@H](C)CO)S3(=O)=O)c1 19.2%, CO[C@H]1CN(C)C(=O)c2cc(NC(=O)c3ccc(-c4ccccc4)cc3)ccc2OC[C@H](C)NC[C@H]1C 27.6% [at 8 µM], O=C(Cc1ccccc1)N[C@@H]1CC[C@@H](CC(=O)N2CCOCC2)O[C@H]1CO -16.6% [at 8 µM], O=C(Cc1ccccc1)N[C@H]1CC[C@@H](CC(=O)N2CCOCC2)O[C@@H]1CO -8.53% [at 8 µM], CO[C@@H]1CN(C)C(=O)c2cc(NC(=O)Nc3ccccc3F)ccc2OC[C@@H](C)N(CCC(F)(F)F)C[C@H]1C 10.2%, CC(C)C(=O)Nc1ccc2c(c1)C(=O)N(C)[C@H]1CC[C@@H](CC(=O)NCc3ccccc3F)O[C@@H]1CO2 -12.2% [at 8 µM], CNC[C@@H]1Oc2ncc(-c3ccc(OC)cc3)cc2C(=O)N([C@H](C)CO)C[C@H]1C 28.1%, CO[C@@H]1CN(C)C(=O)c2ccc(NC(=O)c3ccccc3F)cc2OC[C@@H](C)N(CC2CC2)C[C@H]1C -10.7% [at 1.95 µM], CCCC(=O)Nc1ccc2c(c1)C(=O)N(C)C[C@H](OC)[C@@H](C)CN(Cc1ccccc1)[C@@H](C)CO2 22.4%, C[C@H]1CN([C@@H](C)CO)C(=O)c2cc(C3=CCCCC3)cnc2O[C@@H]1CN(C)C(=O)c1cccc(F)c1 21.2%, CC(=O)N(C)C[C@H]1Oc2ncc(-c3ccc(C(=O)N(C)C)cc3)cc2C(=O)N([C@@H](C)CO)C[C@H]1C -3.53% [at 1.95 µM], O=C(Cc1ccccc1)N[C@@H]1CC[C@H](CC(=O)N2CCOCC2)O[C@H]1CO -12.9%, O=C(Cc1ccccc1)N[C@H]1CC[C@H](CC(=O)N2CCOCC2)O[C@@H]1CO -10.8%, CCC(=O)N(C)C[C@H]1Oc2ncc(-c3ccc(C(=O)N(C)C)cc3)cc2C(=O)N([C@H](C)CO)C[C@@H]1C 21.8% [at 8 µM], COCC(=O)Nc1ccc2c(c1)OC[C@@H](C)N(C(=O)c1ccccc1F)C[C@H](C)[C@@H](OC)CN(C)C2=O -10.4% [at 35 µM], Cc1ccccc1-c1ccc2c(c1)O[C@H](CN(C)Cc1ccncc1)[C@@H](C)CN([C@@H](C)CO)S2(=O)=O 7.76%, C[C@H]1CN([C@@H](C)CO)S(=O)(=O)c2ccc(C#CC3CCCCC3)cc2O[C@@H]1CN(C)Cc1cccnc1 26.3% [at 1.95 µM], C/C=C/c1cnc2c(c1)C(=O)N([C@@H](C)CO)C[C@H](C)[C@@H](CN(C)Cc1ccc(F)cc1)O2 -8.42% [at 8 µM], CC(C)CC#Cc1ccc2c(c1)O[C@@H](CN(C)C(=O)C1CCCCC1)[C@@H](C)CN([C@@H](C)CO)S2(=O)=O 27.1%, O=C(Nc1ccc2c(c1)[C@H]1C[C@@H](CC(=O)N3CCc4ccccc4C3)O[C@@H](CO)[C@H]1O2)c1ccc2c(c1)OCO2 -27.9% [at 8 µM], CCCC#Cc1ccc2c(c1)O[C@@H](CN(C)Cc1cccnc1)[C@@H](C)CN([C@H](C)CO)S2(=O)=O 35.5%
